# According to PubChem BioAssay (Tox21):
# Inconclusive results are not listed. Values without a mark were called inactive. Activity calls are given as the source filed them. Calls follow the shape of the full dose curve.
# Biological target: Peroxisome proliferator-activated receptor delta (Homo sapiens) (UniProt Q03181)
# Test: qHTS assay to identify small molecule agonists of the peroxisome proliferator-activated receptor delta (PPARd) signaling pathway (AID 743212)
# Conditions: HEK293H PPARd-UAS-bla, beta-lactamase FRET ratio, 17 h; series mostly up to 62.6 µM; activation: at the top concentration
# From the text: U.S. Tox21 Program National Center for Advancing Translational Sciences [NCATS] NIH Chemical Genomics Center [NCGC] U.S. Environmental Protection Agency [EPA] National Institutes of Environmental Health Sciences [NIEHS] National Toxicology Program [NTP] U.S. Food and Drug Administration [FDA] Tox21 Assay Overview: The peroxisome proliferator-activated receptors (PPARs) are lipid-activated transcription factors of the nuclear receptor superfamily with three distinct subtypes namely PPAR alpha, PPAR delta (PPARd) and PPAR gamma. All these subtypes heterodimerizes with Retinoid X receptor (RXR) and have different physiological functions. […] To identify the compounds that activate PPAR-delta signaling, GeneBLAzer PPAR delta UAS-bla HEK293H cell line (Invitrogen, Carlsbad, CA, USA) containing a beta-lactamase reporter gene under the control of an Upstream Activator Sequence (UAS) was used to screen the Tox21 compound library.
# Tox21 Assay Protocol Summary: PPARd-bla cells were dispensed at 3000 cells/6uL/well in 1536-well black wall/clear bottom plates using a Multidrop Combi (Thermo Fisher Scientific, Waltham, MA) dispenser. After the assay plates were incubated at 37 C and 5% CO2 for 5 h, 23 nL of compounds dissolved in DMSO, positive controls or DMSO only was transferred to the assay plate by a Pintool station (Kalypsys, San Diego, CA). The assay plates were incubated at 37C for 17 h. After 1 uL of LiveBLAzerTM B/G FRET substrate was added using a Bioraptr Flying Reagent Dispenser (FRD) workstation (Beckman Coulter, Indianapolis, IN, USA), the plates were incubated at room temperature for 2 h, and fluorescence intensity was measured by an Envision plate reader (PerkinElmer, Shelton, CT).
# % is scaled to controls: 0 for no effect and ±100 for the full control effect.
# Sequence of Peroxisome proliferator-activated receptor delta (Homo sapiens) (Q03181 whole entry, looked up): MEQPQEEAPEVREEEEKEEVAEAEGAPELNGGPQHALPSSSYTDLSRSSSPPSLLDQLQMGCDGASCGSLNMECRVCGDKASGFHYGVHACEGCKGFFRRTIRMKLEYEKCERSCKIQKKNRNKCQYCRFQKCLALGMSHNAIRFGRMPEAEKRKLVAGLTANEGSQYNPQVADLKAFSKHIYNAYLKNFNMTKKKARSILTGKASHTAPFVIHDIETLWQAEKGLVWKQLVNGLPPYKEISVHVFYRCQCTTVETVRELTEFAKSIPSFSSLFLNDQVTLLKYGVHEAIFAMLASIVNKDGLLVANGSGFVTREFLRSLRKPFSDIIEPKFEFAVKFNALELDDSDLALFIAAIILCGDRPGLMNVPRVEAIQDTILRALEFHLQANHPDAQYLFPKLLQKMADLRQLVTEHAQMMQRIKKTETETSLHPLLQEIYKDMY
SMILES,outcome,activation
OCC1CO1 (stereo not given),inactive,–
CCCSP(=S)(OCC)Oc1ccc(SC)cc1 (stereo not given),–,5.9%
COC(=O)C1(O)c2ccccc2-c2ccccc21,–,2.72%
CN(C)c1ccc(N=O)cc1,–,-0.492% [at 81.1 µM]
CCC1CCC(=O)O1 (stereo not given),–,-3.12% [at 81.1 µM]
COP(=O)(OC)OC(Br)C(Cl)(Cl)Br (stereo not given),inactive,–
CN(C)N,–,1.33%
Cc1cnc(C2=NC(C)(C(C)C)C(=O)N2)c(C(=O)O)c1 (stereo not given),–,-1.89%
CC(C)(C)CC(C)(C)c1ccc(O)cc1,–,10.5%
O=C=NC1CCCCC1,–,0.82%
Cc1ccc(N)c(C)c1,inactive,–
c1ccc2c(c1)sc1ccccc12,inactive,–
CC(C)[C@@H](C(=O)O[C@@H](C#N)c1cccc(Oc2ccccc2)c1)c1ccc(Cl)cc1,–,3.48%
COC(=O)Cc1ccccc1,–,0.286%
C1CCNCC1,–,-4.02% [at 81.1 µM]
O=[N+]([O-])O[C@H]1CO[C@H]2[C@@H]1OC[C@H]2O[N+](=O)[O-],–,0.175%
O=C(N[C@H]1CN2CCC1CC2)c1ccc2c(c1)OCCO2,–,10.5%
C=CCSSCC=C,–,2.55%
CCCCC(CC)CO[N+](=O)[O-] (stereo not given),–,-0.093%
CC(Oc1cccc(Cl)c1)C(=O)O (stereo not given),–,0.556%

SMILES,outcome,activation
C[N+]1(CCF)[C@@H]2CC[C@H]1CC(OC(=O)C(O)(c1ccccc1)c1ccccc1)C2 (stereo not given in full),–,-3.78%
O=C(NCNC(=O)NC1C(=O)NC(=O)N1CO)NC1C(=O)NC(=O)N1CO (stereo not given),–,-0.789%
C#CC(O)(C=CCl)CC (stereo not given),–,1.05%
C[C@H]1[C@@H]2Cc3ccc(O)cc3[C@@]1(C)CCN2C,–,-4.58% [at 232 µM]
CC(C)CCON=O,–,-0.0368%
CCNC(=O)NC(=O)/C(C#N)=N/OC,–,-2.39%
CNC(=O)Oc1cccc(N=CN(C)C)c1,–,9.73%
CCCCCCCCCCCCCCCl,–,-0.808% [at 81.1 µM]
CN(C1CCCCC1)C1CCCCC1,–,1.07%
CCOP(=S)(OCC)Oc1ccc(S(C)=O)cc1 (stereo not given),–,1.34%
N#CC(C#N)=C(C#N)C#N,–,1.58% [at 81.1 µM]
COC1CC(=C(c2cccs2)c2cccs2)C[N+](C)(C)C1 (stereo not given),–,-0.399%
COc1ccc2c(c1OC)C(=O)O[C@H]2[C@@H]1c2cc3c(cc2CCN1C)OCO3,–,-3.92%
CN[C@@H](C)[C@H](O)c1ccccc1,–,0.804%
O=C(O)C(Cl)(Cl)Br,–,6.23% [at 81.1 µM]
C[N+]1(CCC(C(N)=O)(c2ccccc2)c2ccccc2)CCCCC1,–,0.302%
C[C@H]1O[C@H](OC2[C@@H](O)[C@@H](O)C(O)[C@H](O)[C@H]2O)[C@@H](N)C[C@@H]1N=C(N)C(=O)O (stereo not given in full),–,-3.22%
CCOC(=O)c1cn2nc(OP(=S)(OCC)OCC)cc2nc1C,–,-4.75%
CCCCC#N,–,1.5%
CCCC[N+]1(C)[C@@H]2CC(OC(=O)[C@H](CO)c3ccccc3)C[C@H]1[C@@H]1O[C@@H]12 (stereo not given in full),–,0.117%
